Measurements: PubChem BioAssay AID1159580 (chemical genetic matrix, 2015)
“And” between values parts separate entries of the source, which are not always exact repeats. Identical values can stand only once. Hit rate of the full screen: of about 5,500 compounds, about 2,000 (36%) were called active. Not shown: some 18% with an inconclusive outcome. Rule as the data show it: active = normalized growth mostly below about 0.91 (no sharp cut-off); inconclusive = no clear call, values can overlap the other calls; inactive = mostly above about 0.92. The list shows a part of the results.

Assay: chemical genetic growth profiling, strain panel (AID 1159580);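 also: tested at 20 µM; growth read once vehicle control cultures reached saturation at 30 °C; 1 = growth at the plate median or of vehicle wells; lower values mean less growth of the strain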
Details: S. cerevisiae deletion strains, growth OD

Measured: normalized growth

COc1ccc2c(c1O)-c1c(OC)c(OC)cc3c1[C@H](C2)N(C)CC3
inactive: locus YAL021C, strain ccr4, stronger effect = lower value 0.926 | locus YAL026C, strain drs2, stronger effect = lower value 0.985 | locus YAL030W, strain snc1, stronger effect = lower value 0.989 | locus YBL061C, strain skt5, stronger effect = lower value 0.99 | locus YBR009C, strain hhf1, stronger effect = lower value 1.01 | locus YBR021W, strain FUR4, stronger effect = lower value 1.02 | locus YBR023C, strain chs3, stronger effect = lower value 0.988 | locus YBR171W, strain sec66, stronger effect = lower value 0.976 | locus YBR229C, strain ROT2, stronger effect = lower value 1 | locus YBR231C, strain swc5, stronger effect = lower value 0.991 | locus YBR279W, strain paf1, stronger effect = lower value 0.978 | locus YCL011C, strain gbp2, stronger effect = lower value 0.979 | locus YCL016C, strain dcc1, stronger effect = lower value 0.983 | locus YCL029C, strain bik1, stronger effect = lower value 1.04 | locus YCL061C, strain MRC1, stronger effect = lower value 0.979 | locus YCL069W, strain vba3, stronger effect = lower value 0.981 | locus YCR088W, strain abp1, stronger effect = lower value 0.975 | locus YDL005C, strain med2, stronger effect = lower value 0.982 | locus YDL035C, strain GPR1, stronger effect = lower value 1.06 | locus YDL040C, strain nat1, stronger effect = lower value 0.982 | locus YDL074C, strain BRE1, stronger effect = lower value 1.1 | locus YDL101C, strain DUN1, stronger effect = lower value 1.02 | locus YDL185W, strain tfp1, stronger effect = lower value 1.03 | locus YDL192W, strain arf1, stronger effect = lower value 1.03 | locus YDR001C, strain nth1, stronger effect = lower value 0.982 | locus YDR069C, strain doa4, stronger effect = lower value 0.989 | locus YDR101C, strain arx1, stronger effect = lower value 1.03 | locus YDR137W, strain rgp1, stronger effect = lower value 0.983 | locus YDR150W, strain NUM1, stronger effect = lower value 1.01 | locus YDR159W, strain sac3, stronger effect = lower value 1 | locus YDR162C, strain NBP2, stronger effect = lower value 1.01 | locus YDR195W, strain ref2 0.991 | locus YDR297W, strain sur2, stronger effect = lower value 0.974 | locus YDR318W, strain mcm21, stronger effect = lower value 1.01 | locus YDR334W, strain swr1, stronger effect = lower value 0.951 | locus YDR335W, strain msn5, stronger effect = lower value 0.977 | locus YDR388W, stronger effect = lower value 1.02 | locus YDR392W, strain spt3, stronger effect = lower value 0.931 | locus YDR502C, strain sam2, stronger effect = lower value 1.01 | locus YEL003W, strain gim4, stronger effect = lower value 0.982 | locus YEL037C, strain rad23, stronger effect = lower value 0.988 | locus YEL061C, strain CIN8 (second series), stronger effect = lower value 0.987 | locus YEL061C, strain CIN8, stronger effect = lower value 1.02 | locus YER015W, strain faa2, stronger effect = lower value 0.991 | locus YER016W, strain bim1, stronger effect = lower value 0.985 | locus YER110C, stronger effect = lower value 1.01 | locus YER111C, strain swi4, stronger effect = lower value 0.995 | locus YER155C, strain BEM2 (second series), stronger effect = lower value 1.01 | locus YER155C, strain BEM2, stronger effect = lower value 1 | locus YER167W, strain BCK2, stronger effect = lower value 1.02 | locus YFR010W, strain ubp6, stronger effect = lower value 0.987 | locus YGL078C, strain dbp3, stronger effect = lower value 1.02 | locus YGL086W, strain mad1, stronger effect = lower value 1.04 | locus YGL167C, strain pmr1, stronger effect = lower value 0.999 | locus YGL173C, strain kem1, stronger effect = lower value 0.975 | locus YGL227W, strain vid30, stronger effect = lower value 0.989 | locus YGL240W, strain doc1, stronger effect = lower value 0.996 | locus YGL248W, strain PDE1, stronger effect = lower value 1.01 | locus YGL253W, strain hxk2, stronger effect = lower value 1.01 | locus YGR135W, strain pre9, stronger effect = lower value 1 | locus YGR252W, strain gcn5, stronger effect = lower value 0.991 | locus YHR013C, strain ard1, stronger effect = lower value 0.95 | locus YHR027C, strain rpn1, stronger effect = lower value 0.988 | locus YHR030C, strain SLT2, stronger effect = lower value 1.02 and 0.976 | locus YHR079C, strain IRE1 (second series), stronger effect = lower value 1.01 | locus YHR079C, strain IRE1, stronger effect = lower value 0.993 | locus YHR094C, strain hxt1, stronger effect = lower value 1.01 | locus YHR129C, strain ARP1, stronger effect = lower value 1.03 | locus YHR142W, strain chs7, stronger effect = lower value 0.915 | locus YHR200W, strain rpn10, stronger effect = lower value 1.04 | locus YIL066C, strain RNR3, stronger effect = lower value 1.04 | locus YIL073C, strain SPO22, stronger effect = lower value 1.1 | locus YIL125W, strain kgd1, stronger effect = lower value 1.01 | locus YIR030C, strain dcg1, stronger effect = lower value 1.01 | locus YJL092W, strain hpr5, stronger effect = lower value 0.97 | locus YJL095W, strain BCK1 (second series), stronger effect = lower value 0.995 | locus YJL095W, strain BCK1, stronger effect = lower value 1.03 and 1.01 | locus YJL115W, strain asf1, stronger effect = lower value 0.957 | locus YJL129C, strain trk1, stronger effect = lower value 0.959 | locus YJL134W, strain LCB3, stronger effect = lower value 1.01 | locus YJL154C, strain vps35, stronger effect = lower value 0.982 | locus YJL164C, strain tpk1, stronger effect = lower value 0.972 | locus YJL166W, strain qcr8, stronger effect = lower value 0.987 | locus YJL168C, strain set2, stronger effect = lower value 1.03 | locus YJL187C, strain SWE1 (second series), stronger effect = lower value 1.03 | locus YJL187C, strain SWE1, stronger effect = lower value 0.994 | locus YJR043C, strain POL32, stronger effect = lower value 1.03 | locus YJR066W, strain TOR1, stronger effect = lower value 0.947 | locus YKL009W, strain mrt4, stronger effect = lower value 1.12 | locus YKL068W, stronger effect = lower value 1 | locus YKL085W, strain MDH1 (second series), stronger effect = lower value 1.01 | locus YKL085W, strain MDH1, stronger effect = lower value 1.01 | locus YKL160W, strain elf1, stronger effect = lower value 0.965 | locus YKR001C, strain vps1, stronger effect = lower value 1.03 | locus YKR026C, strain gcn3, stronger effect = lower value 0.981 | locus YKR091W, strain srl3, stronger effect = lower value 0.975 | locus YLL001W, strain dnm1, stronger effect = lower value 0.986 | locus YLL026W, stronger effect = lower value 0.989 | locus YLL041C, strain sdh2, stronger effect = lower value 0.975 | locus YLR027C, strain aat2, stronger effect = lower value 0.987 | locus YLR039C, strain RIC1, stronger effect = lower value 1.09 | locus YLR058C, strain SHM2, stronger effect = lower value 1.01 | locus YLR102C, strain apc9, stronger effect = lower value 1.02 | locus YLR113W, strain HOG1, stronger effect = lower value 1 | locus YLR221C, strain rsa3, stronger effect = lower value 0.981 | locus YLR258W, strain gsy2, stronger effect = lower value 0.999 | locus YLR262C, strain YPT6 (second series), stronger effect = lower value 0.972 | locus YLR262C, strain YPT6, stronger effect = lower value 1.1 | locus YLR268W, strain sec22, stronger effect = lower value 1.05 | locus YLR320W, strain mms22, stronger effect = lower value 1.01 | locus YLR330W, strain CHS5, stronger effect = lower value 1.02 | locus YLR342W, strain FKS1 (second series), stronger effect = lower value 1.06 | locus YLR342W, strain FKS1, stronger effect = lower value 0.986 | locus YLR357W, strain rsc2, stronger effect = lower value 1 | locus YLR370C, strain arc18, stronger effect = lower value 0.979 | locus YLR371W, strain rom2, stronger effect = lower value 1.03 | locus YLR384C, strain iki3, stronger effect = lower value 0.996 | locus YLR418C, strain cdc73, stronger effect = lower value 1.02 | locus YML016C, strain PPZ1, stronger effect = lower value 1.01 | locus YML032C, strain rad52, stronger effect = lower value 1.02 | locus YML120C, strain ndi1, stronger effect = lower value 0.966 | locus YML124C, strain tub3, stronger effect = lower value 1 | locus YMR058W, strain fet3, stronger effect = lower value 0.968 | locus YMR078C, strain ctf18, stronger effect = lower value 1.02 | locus YMR125W, strain sto1, stronger effect = lower value 0.99 | locus YMR129W, stronger effect = lower value 1.01 | locus YMR205C, strain PFK2, stronger effect = lower value 1.01 | locus YMR223W, strain ubp8, stronger effect = lower value 0.994 | locus YMR231W, strain pep5, stronger effect = lower value 0.987 | locus YMR307W, strain GAS1, stronger effect = lower value 1.11 | locus YNL067W, strain RPL9B, stronger effect = lower value 1.01 | locus YNL071W, strain lat1, stronger effect = lower value 0.983 | locus YNL183C, strain NPR1, stronger effect = lower value 0.954 | locus YNL209W, strain ssb2, stronger effect = lower value 0.983 | locus YNL233W, strain BNI4, stronger effect = lower value 1.01 | locus YNL248C, strain rpa49, stronger effect = lower value 0.912 | locus YNL250W, strain rad50, stronger effect = lower value 1.01 | locus YNL271C, strain bni1, stronger effect = lower value 1.03 | locus YNL298W, strain CLA4, stronger effect = lower value 1.01 | locus YNL307C, strain MCK1, stronger effect = lower value 1.02 | locus YNL322C, strain KRE1 (second series), stronger effect = lower value 0.974 | locus YNL322C, strain KRE1, stronger effect = lower value 1.02 | locus YNR049C, strain mso1, stronger effect = lower value 0.987 | locus YNR052C, strain pop2, stronger effect = lower value 1.02 | locus YOL006C, strain TOP1, stronger effect = lower value 1.21 | locus YOL012C, strain htz1 1.07 | locus YOL147C, strain pex11, stronger effect = lower value 1.01 | locus YOR001W, strain rrp6, stronger effect = lower value 0.955 | locus YOR061W, strain CKA2, stronger effect = lower value 1.02 | locus YOR069W, strain VPS5, stronger effect = lower value 1.01 | locus YOR070C, strain gyp1, stronger effect = lower value 0.989 | locus YOR080W, strain dia2, stronger effect = lower value 0.999 | locus YOR083W, strain WHI5, stronger effect = lower value 0.943 | locus YOR106W, strain vam3, stronger effect = lower value 0.945 | locus YOR136W, strain idh2, stronger effect = lower value 1.02 | locus YOR144C, strain elg1, stronger effect = lower value 1.01 | locus YOR184W, strain ser1, stronger effect = lower value 1.06 | locus YOR231W, strain MKK1, stronger effect = lower value 1 | locus YOR265W, strain rbl2, stronger effect = lower value 0.984 | locus YOR270C, strain vph1, stronger effect = lower value 0.964 | locus YOR290C, strain snf2, stronger effect = lower value 0.99 | locus YOR316C, strain cot1, stronger effect = lower value 1.04 | locus YPL051W, strain arl3, stronger effect = lower value 0.973 | locus YPL078C, strain atp4, stronger effect = lower value 0.926 | locus YPL106C, strain sse1, stronger effect = lower value 0.972 | locus YPL240C, strain hsp82, stronger effect = lower value 0.976 | locus YPL241C, strain CIN2, stronger effect = lower value 1.01 | locus YPL256C, strain CLN2, stronger effect = lower value 0.973 | locus YPR119W, strain clb2, stronger effect = lower value 1 | locus YPR141C, strain kar3, stronger effect = lower value 1 | locus YPR163C, strain tif3, stronger effect = lower value 1.02 | locus YPR167C, strain met16, stronger effect = lower value 1.04 | strain wtn01, stronger effect = lower value 1.07
